# In PubChem BioAssay (NCI):
# This is part of a sample that, as a whole, favours compounds with a hit. Of some 83,000 tested, about 20% had one in any assay.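 Plates (96-well) were seeded with cells, treated with compound at one concentration, and incubated for 48 hours before percent growth was determined.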 Unmarked numbers belong to inactive results. Activity calls are given as the source filed them. Rule for the calls: active = growth percent below 10; inactive = the rest.
# Test system: HL-60(TB) leukemia
# Assay: NCI-60 one-dose screen, 48 h (100 = growth as untreated, 0 = no growth, -100 = all killed)
# Settings: 10 µM unless noted
row,Compound,growth
1,COc1ccc(/C(C)=N/N=C2C(=O)N(C)c3ccc(Br)cc32)cc1S(N)(=O)=O,99%
2,CN1CCN(/C(=N\c2sc(-c3ccccc3)nc2-c2ccccc2)c2ccccc2)CC1,62.9%
3,COc1ccc(N(C)c2cc(C#N)nc3ccccc23)cc1N,-10% (active)
4,CN1CCc2c(sc3ncnc(N/N=C/c4cn(-c5ccccc5)nc4-c4ccc(Br)cc4)c23)C1,-4.94% (active)
5,COc1ccc(Cc2nn(CC(=O)N/N=C/c3ccc(Br)cc3)c(=O)c3c(C)noc23)cc1,91.2%
6,CC(/C=C1\SC(=S)N(CCCC(=O)NC(CC(C)C)C(=O)O)C1=O)=C\c1ccccc1 (centres undefined),63.4%
7,Nc1cc(-c2c[nH]c3ccc(F)cc23)nc2cc(-c3c[nH]c4ccccc34)nn12,-0.0986% (active)
8,CCCSc1nnc(-c2c(C)nc3sccn23)o1,98.3%
9,CN1CCN(c2ccc(C(=O)/C=C/c3ccc(OC(F)F)cc3)cc2)CC1,-26.7% (active)
10,COc1ccc(/C=C/c2n(Cc3ccc4ccccc4c3)c3ccccc3[n+]2Cc2ccc3ccccc3c2)cc1,-5.59% (active)
11,Cc1ccc(Cl)cc1NC(=O)Nc1nc2ccc([N+](=O)[O-])cc2s1,1.69% (active)
12,COc1cc(/C=C/C(=O)c2ccc(NC(=O)CSc3nnc(-c4c[nH]c5ccccc45)n3-c3ccccc3)cc2)cc(OC)c1OC,38.6%
13,O=c1cc(-c2ccccc2)oc2cc(OCCCCNCc3ccccc3)cc(O)c12,-65.6% (active)
14,C=C1CC[C@@H]2[C@]3(C)COC(c4cn[nH]c4-c4ccc(C)cc4)O[C@@H]3CC[C@@]2(C)[C@@H]1C/C=C1/C(=O)OCC1O (some centres undefined),7.26% (active)
15,Cc1cc(N=C2NC(=O)/C(=C/c3cc(C(C)(C)C)c(O)c(C(C)(C)C)c3)S2)n[nH]1,5.2% (active)
16,c1n[nH]cc1-c1nc2ccc3cn[nH]c3c2c2c1CCCC2,94.4%
17,FC(F)(F)c1cc2c(Cl)ncnc2n1CCN1CCCCC1,-13.5% (active)
18,O=C(c1ccc(Cl)cc1)C1[C@H](c2ccc(Br)cc2)[C@@H](c2ccccc2)NC12C(=O)Nc1ccc(Br)cc12 (some centres undefined),-42.8% (active)
19,COc1ccc(-c2cc(C(=O)N=Nc3c(O)[nH]c4ccc(Cl)cc34)c3ccccc3n2)cc1OC,109%
20,O=C(NC(=S)N1CCN(c2ncnc3c2cnn3-c2ccccc2)CC1)c1ccc(Br)cc1,90.8%
21,Cn1cc(-c2cc(N)n3nc(-c4cn(C)c5ncc(Br)cc45)cc3n2)c2cc(Br)cnc21,-71.2% (active)
22,O=[N+]([O-])c1ccc(/C=C/c2nc3ccccc3n3c(=S)[nH]nc23)cc1,79.1%
23,C/C(=N\N=C1/C(=O)Nc2ccccc21)c1ccc2c(c1)Nc1ccccc1S2,63.6%
24,CC(=O)Oc1ccccc1C(=O)[Se]CC(=O)Nc1cccc(C(F)(F)F)c1,-14.9% (active)
25,COC(=O)c1cc(C(=O)CBr)n2c1ccc1c3ccccc3ccc12,49.3%
26,CN1C/C(=C\c2ccc(O)cc2O)c2[o+]c3cc(O)ccc3cc2C1,46.8%
27,Nc1nnc(-c2c[nH]c3ccc(F)cc23)c(-c2c[nH]c3ncccc23)n1,63.3%

row,Compound,growth
1,O=C(N/N=C/c1ccc(Br)o1)c1[nH]c2ccc(Br)cc2c1-c1ccccc1,-48.7% (active)
2,Cc1ccc(N=Nc2c(N)nn3c(-c4cc5cc(Br)ccc5oc4=O)ccnc23)cc1,83.2%
3,Cc1ccc(C(=O)NNC(=O)CSc2nc3ccccc3c(=O)[nH]2)cc1,93.3%
4,Nc1cccnc1/C=N/NC(=S)NCCNC(=O)c1ccc(-n2nc(-c3ccccc3O)nc2-c2ccccc2O)cc1,-8.62% (active)
5,O=C(Nc1ccccc1)N1CCN(c2cc(-c3cn(-c4ccccc4)nc3-c3cccc(O)c3)ccn2)CC1,23.3%
6,COC[C@@H](CC(C)C)N=C1NC(=O)/C(=C/c2ccc3ncsc3c2)N1,1.21% (active)
7,Cc1ccc(-c2nc(C#N)c(S(=O)(=O)N3CCN(S(=O)(=O)c4ccccc4)CC3)o2)cc1,-44.9% (active)
8,Nc1cc(-c2c[nH]c3ccc(Cl)cc23)nc2cc(-c3c[nH]c4ccccc34)nn12,-18.2% (active)
9,COc1ccc(Cc2nn(CC(=O)N/N=C/c3ccc(F)cc3)c(=O)c3c(C)noc23)cc1,78.2%
10,Cc1cc2c(cc1Cl)C(=O)/C(=C/c1ccc(F)cc1)O2,101%
11,Cc1nc(Nc2nc(C)c3ccc(OCCN4CCOCC4)cc3n2)[nH]c(=O)c1C,2.88% (active)
12,N#CC1=C(c2cccs2)Nc2c(c(-c3ccccc3)nn2-c2ccccc2)C12C(=O)Nc1ccc(Br)cc12 (centres undefined),-7.78% (active)
13,COc1ccc(CN2[C@@H](C(=O)NCc3ccc(C(=O)NO)cc3)Cc3c([nH]c4ccccc34)[C@@H]2C2CC2)cc1,-8.06% (active)
14,CC(=O)OC[C@@]1(C)C2CC[C@]3(C)C(CC=C4C5CC(C)(C)CC[C@]5(C(=O)Nc5ccc(F)cc5)CC[C@]43C)[C@@]2(C)C[C@@H](OC(C)=O)[C@@H]1OC(C)=O (some centres undefined),27.9%
15,N/N=C(\N)c1c(N)nc(=S)[nH]c1-c1ccc(Cl)cc1Cl,89.1%
16,Cn1cc(-c2cc3nc(-c4cn(C)c5ncccc45)cc(N)n3n2)c2ccccc21,-44.8% (active)
17,COc1cc2nc(SCc3ccccc3)n(-c3ccc(Cl)cc3)c(=O)c2cc1OC,34.8%
18,Nc1nn2c(-c3cc4ccccc4oc3=O)ccnc2c1N=Nc1ccccc1,108%
19,COc1ccc([C@H](C)Nc2nc(Cl)nc3ccccc23)cc1,7.64% (active)
20,COc1ccc(CN2[C@@H](C(=O)NCc3ccc(C(=O)NO)cc3)Cc3c([nH]c4ccccc34)[C@@H]2C)cc1,-5.52% (active)
21,COc1ccc2[nH]cc(-c3cc4nc(-c5cn(C)c6ncc(Br)cc56)cc(N)n4n3)c2c1,-61.2% (active)
22,CC(C)CSc1nc(NCCc2c[nH]c3ccccc23)c(C#N)c(-c2ccccc2)n1,60.7%
23,C#CCOc1ccc(/C=N/Nc2nc(-c3cc4cc(OC)ccc4oc3=O)cs2)cc1OC,76.1%
24,COc1ccc2c(c1)c(/C=N/Nc1ccc3ccccc3n1)cn2C,-57.7% (active)
25,CN1C(=O)C(O)(CC(=O)c2cc3ccccc3oc2=O)c2ccccc21 (centres undefined),84.4%
26,O=c1[nH]c2ccccc2cc1CSc1ccc(Nc2nccc(-c3ccc(Cl)cc3)n2)cc1,74.8%
27,CCOP(=O)(OCC)O[C@H]1CCC(=O)[C@@H]2[C@H]1[C@H]1C[C@@H]3[C@@]4(C)CCCC(C)(C(=O)OC)[C@@H]4CC[C@@]23C=C1C(C)C (some centres undefined),36.4%

row,Compound,growth
1,CCCCNC(=S)Nc1ccc(OCc2nc3ccc(Cl)cc3[nH]2)cc1,13%
2,COc1ccc(C(=O)/C=C/c2cc(F)cc(C(F)(F)F)c2)cc1S(N)(=O)=O,-4.63% (active)
3,COc1ccc(-c2nc3ccc(-c4nnc(SCc5ccccc5)o4)cc3[nH]2)cc1,16.3%
4,COc1cc(/C=C/C(=O)c2cnn(-c3cc(=O)[nH]c4ccc(Br)cc34)c2C)cc(OC)c1OC,-19.6% (active)
5,Nc1nc(-c2ccccc2)cc(-c2cc3ccccc3nc2Cl)n1,51.6%
6,CN1C(=O)/C(=C\C(=O)c2cc3ccccc3oc2=O)c2ccccc21,79.3%
7,CN1CCN(c2ccc(C(=O)/C=C/c3cc(C(F)(F)F)ccc3Cl)cc2)CC1,-29.3% (active)
8,Cc1ccc(Nc2nnc(-c3c[nH]c4ccccc34)o2)c(C)c1,1.4% (active)
9,Clc1ccc(-c2ccc(OCCCN3CCN(c4ccncc4)CC3)cc2)cc1,-13.9% (active)
10,N#Cc1c(Cl)nc(SCc2ccc(F)cc2)nc1-c1ccc(F)cc1,50.2%
11,CCCn1c(=O)c2[nH]c(-c3ccc(OCc4nc5ccc(C(F)(F)F)cc5[nH]4)cc3)nc2n(CCC)c1=O,55.9%
12,Cc1ccc(C(=O)Nc2cc(-n3ccnc3C)cc(C(F)(F)F)c2)cc1C#Cc1cnc2cccnn12,-28.8% (active)
13,CCC(C)(C)c1ccc(OCCCCCCN2CCN(c3ccncc3)CC2)cc1,-62.2% (active)
14,N#C/C(=C\c1ccc(N(c2ccccc2)c2ccccc2)cc1)C(N)=O,68.7%
15,CN(C)c1nc(NCCNS(=O)(=O)c2ccc(C3=Nc4c(N)nc(N)nc4NC(c4ccc(C(F)(F)F)cc4)C3)cc2)nc(Nc2ccc(F)cc2)n1 (centres undefined),-13.7% (active)
16,Cn1cc(-c2nnc(N)nc2-c2c[nH]c3ccc(F)cc23)c2cc(Br)cnc21,47.1%
17,C=CC[n+]1cccc2c3ccccc3ccc21,57.2%
18,Cc1ccc(S(=O)(=O)c2nc(S(=O)(=O)c3ccc(C)cc3)c(N3CCC(O)CC3)s2)cc1,35.5%
19,C=CC(=O)Nc1ccc(C)c(Oc2ccc(Cl)cc2)c1,54%
20,O=c1[nH]c2ccccc2cc1CSc1ccc(Nc2nccc(-c3ccc4c(c3)OCO4)n2)cc1,97.4%
21,CC12CC[C@@H]3[C@]4(C)COC(c5c(F)cccc5F)O[C@@H]4CC[C@@]3(C)[C@@H]1CC(C1=CCOC1=O)O2 (some centres undefined),60.3%
22,O=C(NO)c1ccc(CNC(=O)[C@H]2Cc3c([nH]c4ccccc34)[C@H](c3ccccc3)N2)cc1,0.371% (active)
23,CCCCOc1ccc(NC(=O)c2sc3nc(C)ccc3c2N)cc1,46.8%
24,CC(=O)Nc1ccc(-n2cnc3cc(-c4ccc(O)cc4)ccc32)cc1C(F)(F)F,4.45% (active)
25,O=C(Cn1c(-c2ccccc2)nc2ccccc21)N=Nc1c(O)[nH]c2ccc(Cl)cc12,57.2%
